The full list was thinned out, with hits kept by preference.
HIV RNase H inh-1 = HIV-1 RT RNase H inhibitors, primary screen, biochemical, fluorescence. Gag-Pol polyprotein (Human immunodeficiency virus type 1 group M subtype B (isolate …. RT-RNase H RNA/DNA duplex cleavage. inhibition, % at 10 µM. 65,000 compounds, 1.9% hits. AID 565, 2006; in the data active = inhibition above about 50%
HIV RNase H inh-2 = HIV-1 RT RNase H inhibitors, retest, confirmation, biochemical. shares compounds with HIV RNase H inh-1. Recombinant RT RNase H, fluorescent RNA/DNA duplex cleavage. inhibition, % at 10 µM. 1,000 compounds, 39% hits; in the data active = inhibition above about 48%; inconclusive = no clear call, values can overlap the other calls
Starred values were filed as active, the others as inactive.

What do the screens show for `CCCS(=O)(=O)Nc1cc(C(F)(F)F)ccc1OCCOC`?
HIV RNase H inh-1: -1

Results for COc1ccc(O)c(-c2cc(-c3cccs3)[nH]n2)c1 ?
HIV RNase H inh-1: 5

What do the screens show for `CC(C)CSc1nc2c(c(=O)[nH]c(=O)n2C)n1CCc1ccccc1`?
HIV RNase H inh-1: 3

What do the screens show for `CCCCCCC(=O)N(O)C1CC(=O)N(Cc2ccccc2)C1=O` (stereo unspecified)?
HIV RNase H inh-1: 66*; HIV RNase H inh-2: 32

How did COC(=O)C(NC(C)=O)(Nc1ccccc1)C(=O)OC do in these assays?
HIV RNase H inh-1: -8

Results for CC(C)CCSc1nnc(Cn2c(=O)sc3ccccc32)n1C ?
HIV RNase H inh-1: -56

Results for COc1cc(NS(=O)(=O)c2ccc(NC(=O)CSC3=NCCS3)cc2)nc(OC)n1 ?
HIV RNase H inh-1: 54*; HIV RNase H inh-2: 45

What do the screens show for `CCOC(=O)C1=C(C)NC(SCC(=O)OC)=C(C#N)C1c1ccc(C(=O)OC)cc1` (stereo unspecified)?
HIV RNase H inh-1: 80*; HIV RNase H inh-2: 37

Results for Cc1cc(C)nc(Sc2c(C)nn(-c3ccccc3)c2C)n1 ?
HIV RNase H inh-1: -13

How did COc1ccc(OC)c(C(=O)CSc2nnc(Cc3cccs3)n2C)c1 do in these assays?
HIV RNase H inh-1: 3

How did CC(=O)c1c(C)[nH]c(C(=O)OCn2nnc3ccccc3c2=O)c1C do in these assays?
HIV RNase H inh-1: -1

How did COc1ccc(N2CSC3=C(C#N)C(c4ccc(OC)c(OC)c4)CC(=O)N3C2)c(OC)c1 (stereo unspecified) do in these assays?
HIV RNase H inh-1: 82*; HIV RNase H inh-2: 67*

Results for O=C(Nc1ccc(-c2nc3ccccc3o2)cc1)c1ccc2c(c1)OCO2 ?
HIV RNase H inh-1: 27

What do the screens show for `CCOC(=O)c1c(N)sc2c1CCS(=O)(=O)C2`?
HIV RNase H inh-1: 46

What do the screens show for `CCC(C)N(C(=O)COC(=O)Cc1n[nH]c(=O)c2ccccc12)C1CCS(=O)(=O)C1` (stereo unspecified)?
HIV RNase H inh-1: 2

How did CCOC(=O)CCSc1nnc(-c2cccnc2)n1-c1ccccc1OC do in these assays?
HIV RNase H inh-1: -13

What do the screens show for `Cn1c(CCNC(=O)c2ccco2)nc2cc(NS(=O)(=O)c3ccc(Cl)cc3)ccc21`?
HIV RNase H inh-1: 2

What do the screens show for `O=C(NC(Cc1ccccc1)C(=O)NCc1ccccn1)c1ccco1` (stereo unspecified)?
HIV RNase H inh-1: -11

How did COc1ccc(-c2nc(NC(=O)CSc3nnc(C)s3)ns2)cc1 do in these assays?
HIV RNase H inh-1: 8

How did O=C(CSc1ccc2nnc(-c3cccnc3)n2n1)NCC1CCCO1 (stereo unspecified) do in these assays?
HIV RNase H inh-1: 7

How did CN(C)c1cccc(C(=O)Nc2cccc(F)c2)c1 do in these assays?
HIV RNase H inh-1: 80*; HIV RNase H inh-2: 85*

What do the screens show for `Cc1[nH]c2ccccc2c1C(=O)CN1CCCCC1CCO` (stereo unspecified)?
HIV RNase H inh-1: -5

How did O=C(CSc1nnc(-c2cccnc2)o1)c1cc2ccccc2oc1=O do in these assays?
HIV RNase H inh-1: -4

What do the screens show for `Cc1ccc(N=C(c2cccs2)N2CCOCC2)cc1`?
HIV RNase H inh-1: -9

How did Cc1ccnc(NC(=O)COc2ccc3oc4c(c3c2)CCCC4)c1 do in these assays?
HIV RNase H inh-1: -6

What do the screens show for `COc1ccc(CCn2c(SCC(=O)Nc3cc(C)on3)nc3ccccc3c2=O)cc1OC`?
HIV RNase H inh-1: 0

How did C=CCc1c(C)[nH]c(=S)c(C#N)c1C do in these assays?
HIV RNase H inh-1: 77*; HIV RNase H inh-2: 59*

What do the screens show for `CCCCC(=O)Nc1ccc(C(=O)N2CCN(C)CC2)cc1`?
HIV RNase H inh-1: -1

How did O=C(Nc1ccc(N2CCOCC2)cc1)Nc1cnsn1 do in these assays?
HIV RNase H inh-1: 67*; HIV RNase H inh-2: 20

Results for CCCN(CCC)S(=O)(=O)c1ccc(C(=O)Nc2nnc(-c3cccc(OC)c3)o2)cc1 ?
HIV RNase H inh-1: 68*; HIV RNase H inh-2: 89*

Results for COc1ccc(CNc2nc3c(c(C(F)(F)F)n2)CCCCC3)cc1 ?
HIV RNase H inh-1: -72

How did CC(=O)C1=C(C)NC(SCC(N)=O)=C(C#N)C1c1cccnc1 (stereo unspecified) do in these assays?
HIV RNase H inh-1: 62*; HIV RNase H inh-2: 41

What do the screens show for `c1ccc(-c2nnc3sc(-c4csc5c4CCCC5)nn23)cc1`?
HIV RNase H inh-1: 69*; HIV RNase H inh-2: inconclusive

How did COc1ccc(OC)c(S(=O)(=O)Nc2ccc(O)c(Sc3ncn[nH]3)c2)c1 do in these assays?
HIV RNase H inh-1: 94*; HIV RNase H inh-2: 60*

How did O=c1c2c3c(sc2nc2sc(CN4CCOCC4)cn12)CCCC3 do in these assays?
HIV RNase H inh-1: -6

What do the screens show for `COc1ccccc1NC(=O)Cn1cnc2c(cnn2-c2ccccc2)c1=O`?
HIV RNase H inh-1: -6

What do the screens show for `CCOC(=O)N1CCC(NC(=O)c2ccc(CS(=O)(=O)c3ccccc3C)o2)CC1`?
HIV RNase H inh-1: -4

How did Cc1cnn(-c2ccc3nnc(-c4ccc(Br)cc4)n3n2)c1 do in these assays?
HIV RNase H inh-1: 11

Results for CN(C)CCCN(CCCNC(=O)/C=N/O)Cc1ccccc1 ?
HIV RNase H inh-1: -5

How did CCOCCn1c(SCc2ccc(F)cc2)nc2c1c(=O)[nH]c(=O)n2C do in these assays?
HIV RNase H inh-1: -24

Results for Cc1cc(NC(=O)CSc2nc3c(c(=O)n2CCc2ccccc2)SC(C)C3)no1 (stereo unspecified) ?
HIV RNase H inh-1: 6

How did O=C(O)CCc1ccc(-c2cccs2)n1Cc1ccco1 do in these assays?
HIV RNase H inh-1: -7

How did COc1cc(C2C(C#N)=C(N)Oc3cc(N(C)C)ccc32)cc2c1OCO2 (stereo unspecified) do in these assays?
HIV RNase H inh-1: -4

What do the screens show for `Cc1cccc(C)c1NC(=O)CSCCO`?
HIV RNase H inh-1: -9

What do the screens show for `O=C(CSc1ccc2nnc(-c3ccccn3)n2n1)NCC1CCCO1` (stereo unspecified)?
HIV RNase H inh-1: -6

How did Cc1ccc(CNC(=O)c2cc3c(=O)n(C)c4ccccc4c3n2C)o1 do in these assays?
HIV RNase H inh-1: 4

Results for O=c1c2nnn(Cc3ccccc3)c2ncn1C/C=C/c1ccccc1 ?
HIV RNase H inh-1: -9

What do the screens show for `Cc1cccc2cc(C(c3nnnn3CC3CCCO3)N3CCCc4ccccc43)c(=O)[nH]c12` (stereo unspecified)?
HIV RNase H inh-1: 7

Results for CCn1c(Sc2ccc(N)cc2Cl)nc2ccccc21 ?
HIV RNase H inh-1: -69

What do the screens show for `CN1CSC2=C(C#N)C(c3cccc(OCc4ccccc4)c3)CC(=O)N2C1` (stereo unspecified)?
HIV RNase H inh-1: 73*; HIV RNase H inh-2: 60*

What do the screens show for `CCCN(CCC)S(=O)(=O)c1ccc(C(=O)Nc2nnc(-c3cc(OC)cc(OC)c3)o2)cc1`?
HIV RNase H inh-1: 53*; HIV RNase H inh-2: -11

How did CCN(Cc1ccccc1)S(=O)(=O)c1ccc(C(=O)Nc2nnc(-c3ccccc3OC)o2)cc1 do in these assays?
HIV RNase H inh-1: 78*; HIV RNase H inh-2: 62*

Results for CCOC(=O)c1cc(-c2nnc(-c3ccc(Oc4ccccc4)cc3)o2)c(C)nc1C ?
HIV RNase H inh-1: 1

Results for Cc1cc(C)nc(SCC(=O)NC2=NC(=O)C(C)S2)n1 (stereo unspecified) ?
HIV RNase H inh-1: 28

Results for CCCCOC(=O)n1c(SCC(=O)N(CC)CC)nc2ccccc21 ?
HIV RNase H inh-1: -7

How did OCCNc1nc2ccc(Cl)cc2[nH]1 do in these assays?
HIV RNase H inh-1: -1

Results for CN(C)c1ccc(-c2nn3c(-c4ccc(Cl)cc4Cl)nnc3s2)cc1 ?
HIV RNase H inh-1: 43
